Measured values: the supplement of paper PMC7724964

T1: GGA1 1-157 VHS (domain begin residue: 1, domain end residue: 157), Q9UJY5
T1 chain: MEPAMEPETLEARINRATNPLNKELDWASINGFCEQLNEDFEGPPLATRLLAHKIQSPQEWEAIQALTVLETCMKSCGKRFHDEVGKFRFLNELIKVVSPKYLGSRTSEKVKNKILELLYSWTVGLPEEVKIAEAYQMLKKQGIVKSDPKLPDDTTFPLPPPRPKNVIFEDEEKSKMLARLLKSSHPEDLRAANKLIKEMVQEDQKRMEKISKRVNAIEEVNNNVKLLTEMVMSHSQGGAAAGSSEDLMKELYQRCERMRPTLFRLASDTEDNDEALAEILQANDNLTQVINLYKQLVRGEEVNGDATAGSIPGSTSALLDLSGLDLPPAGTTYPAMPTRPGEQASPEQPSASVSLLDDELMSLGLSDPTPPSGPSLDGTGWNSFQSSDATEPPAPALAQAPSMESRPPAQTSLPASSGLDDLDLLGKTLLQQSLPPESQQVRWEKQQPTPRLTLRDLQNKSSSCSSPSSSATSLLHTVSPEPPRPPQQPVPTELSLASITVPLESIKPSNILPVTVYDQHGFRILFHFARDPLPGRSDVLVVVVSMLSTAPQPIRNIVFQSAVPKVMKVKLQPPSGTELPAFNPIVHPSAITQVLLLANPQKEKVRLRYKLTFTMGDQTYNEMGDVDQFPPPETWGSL

T2: ESR2 263-500 Hormone_recep (domain begin residue: 263, domain end residue: 500), Q92731
T2 chain: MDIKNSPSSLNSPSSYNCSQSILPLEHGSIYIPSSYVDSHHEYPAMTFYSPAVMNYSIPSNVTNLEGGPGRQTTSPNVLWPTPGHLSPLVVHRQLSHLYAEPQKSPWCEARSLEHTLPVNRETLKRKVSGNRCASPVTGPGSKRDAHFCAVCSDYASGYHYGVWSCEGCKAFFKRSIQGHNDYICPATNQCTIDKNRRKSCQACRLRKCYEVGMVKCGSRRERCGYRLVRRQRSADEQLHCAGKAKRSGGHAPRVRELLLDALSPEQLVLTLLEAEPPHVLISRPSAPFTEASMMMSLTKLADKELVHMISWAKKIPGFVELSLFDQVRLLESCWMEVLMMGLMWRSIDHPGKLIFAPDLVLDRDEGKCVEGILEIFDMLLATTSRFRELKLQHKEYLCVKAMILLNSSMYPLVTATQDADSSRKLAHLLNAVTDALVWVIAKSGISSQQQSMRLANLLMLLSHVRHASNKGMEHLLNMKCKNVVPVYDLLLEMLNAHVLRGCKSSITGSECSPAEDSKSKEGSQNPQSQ

T3: ESRRG 219-458 Hormone_recep (domain begin residue: 219, domain end residue: 458), P62508
T3 chain: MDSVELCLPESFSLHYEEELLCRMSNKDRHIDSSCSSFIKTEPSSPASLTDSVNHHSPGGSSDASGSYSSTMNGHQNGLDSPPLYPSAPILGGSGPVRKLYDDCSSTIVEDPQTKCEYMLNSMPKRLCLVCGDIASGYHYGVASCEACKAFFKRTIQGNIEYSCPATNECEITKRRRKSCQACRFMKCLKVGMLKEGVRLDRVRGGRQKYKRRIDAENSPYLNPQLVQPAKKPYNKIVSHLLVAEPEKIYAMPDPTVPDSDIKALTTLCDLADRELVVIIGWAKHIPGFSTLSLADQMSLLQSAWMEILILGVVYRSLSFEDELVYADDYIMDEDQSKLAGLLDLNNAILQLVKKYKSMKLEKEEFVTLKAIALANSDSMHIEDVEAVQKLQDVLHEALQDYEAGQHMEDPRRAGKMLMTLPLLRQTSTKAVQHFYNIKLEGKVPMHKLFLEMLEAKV

T4: FKBP3 109-224 FKBP_C (domain begin residue: 109, domain end residue: 224), Q00688
T4 chain: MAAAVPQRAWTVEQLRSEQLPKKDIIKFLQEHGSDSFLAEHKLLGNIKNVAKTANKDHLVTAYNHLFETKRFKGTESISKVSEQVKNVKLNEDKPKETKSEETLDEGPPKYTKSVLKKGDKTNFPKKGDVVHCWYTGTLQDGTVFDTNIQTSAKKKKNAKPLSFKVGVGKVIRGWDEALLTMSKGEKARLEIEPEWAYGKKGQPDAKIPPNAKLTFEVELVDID

T5: ENAH 9-116 WH1 (domain begin residue: 9, domain end residue: 116), Q8N8S7
T5 chain: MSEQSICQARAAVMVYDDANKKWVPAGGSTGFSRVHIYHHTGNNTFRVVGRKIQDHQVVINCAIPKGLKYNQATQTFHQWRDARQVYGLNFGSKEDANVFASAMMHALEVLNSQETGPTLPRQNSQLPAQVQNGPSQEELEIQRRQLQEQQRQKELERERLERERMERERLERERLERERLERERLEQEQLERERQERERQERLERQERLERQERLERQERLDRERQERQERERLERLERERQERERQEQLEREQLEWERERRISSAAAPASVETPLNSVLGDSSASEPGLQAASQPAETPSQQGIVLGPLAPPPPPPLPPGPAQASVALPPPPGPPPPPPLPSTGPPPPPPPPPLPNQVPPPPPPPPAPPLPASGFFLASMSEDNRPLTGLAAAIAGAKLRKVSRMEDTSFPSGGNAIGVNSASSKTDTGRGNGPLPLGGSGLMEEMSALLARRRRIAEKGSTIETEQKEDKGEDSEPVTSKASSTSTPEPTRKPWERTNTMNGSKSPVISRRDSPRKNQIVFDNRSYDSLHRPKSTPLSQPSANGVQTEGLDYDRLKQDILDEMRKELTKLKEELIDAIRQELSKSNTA

T6: FRS3 12-117 IRS (domain begin residue: 12, domain end residue: 117), O43559
T6 chain: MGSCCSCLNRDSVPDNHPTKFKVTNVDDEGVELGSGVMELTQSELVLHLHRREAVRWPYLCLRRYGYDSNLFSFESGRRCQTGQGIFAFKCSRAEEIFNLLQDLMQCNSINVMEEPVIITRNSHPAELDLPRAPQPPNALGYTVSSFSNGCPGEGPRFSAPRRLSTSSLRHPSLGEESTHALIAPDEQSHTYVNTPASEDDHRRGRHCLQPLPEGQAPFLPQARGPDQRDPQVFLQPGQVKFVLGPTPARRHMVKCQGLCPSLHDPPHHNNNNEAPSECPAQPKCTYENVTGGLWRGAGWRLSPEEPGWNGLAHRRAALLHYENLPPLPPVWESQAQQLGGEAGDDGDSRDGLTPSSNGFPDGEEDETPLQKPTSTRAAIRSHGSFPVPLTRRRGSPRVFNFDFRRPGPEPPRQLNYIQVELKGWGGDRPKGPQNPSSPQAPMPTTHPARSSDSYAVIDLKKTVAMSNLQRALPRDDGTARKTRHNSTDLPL

T7: ESRRA 179-423 Hormone_recep (domain begin residue: 179, domain end residue: 423), P11474
T7 chain: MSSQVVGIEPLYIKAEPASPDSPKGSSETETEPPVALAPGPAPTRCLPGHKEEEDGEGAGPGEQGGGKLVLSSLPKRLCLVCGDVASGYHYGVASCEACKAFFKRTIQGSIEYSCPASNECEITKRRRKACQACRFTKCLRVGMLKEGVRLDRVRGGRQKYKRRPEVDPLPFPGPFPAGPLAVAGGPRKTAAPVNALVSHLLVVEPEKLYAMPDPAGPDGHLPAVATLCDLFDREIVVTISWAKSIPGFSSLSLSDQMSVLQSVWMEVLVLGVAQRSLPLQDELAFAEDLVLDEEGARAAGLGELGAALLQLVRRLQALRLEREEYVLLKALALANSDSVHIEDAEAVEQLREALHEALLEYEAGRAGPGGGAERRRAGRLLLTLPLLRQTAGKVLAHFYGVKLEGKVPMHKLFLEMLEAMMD

T8: SPRED1 13-131 WH1 (domain begin residue: 13, domain end residue: 131), Q7Z699
T8 chain: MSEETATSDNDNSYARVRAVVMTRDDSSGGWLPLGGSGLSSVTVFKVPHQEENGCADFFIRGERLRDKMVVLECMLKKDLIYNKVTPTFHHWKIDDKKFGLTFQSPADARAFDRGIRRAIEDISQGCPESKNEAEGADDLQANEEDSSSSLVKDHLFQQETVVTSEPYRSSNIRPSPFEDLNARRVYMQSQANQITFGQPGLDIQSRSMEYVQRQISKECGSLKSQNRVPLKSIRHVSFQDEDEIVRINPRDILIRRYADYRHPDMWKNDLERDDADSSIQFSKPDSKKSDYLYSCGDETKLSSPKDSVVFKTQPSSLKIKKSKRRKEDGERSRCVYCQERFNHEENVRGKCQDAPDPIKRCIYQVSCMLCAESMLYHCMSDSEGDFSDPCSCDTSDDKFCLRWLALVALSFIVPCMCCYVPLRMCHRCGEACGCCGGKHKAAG


Target: T1, GGA1 1-157 VHS (domain begin residue: …
Assay: phage ELISA signal ratio (GST-PRM binding over GST background); higher = stronger binding of peptide-phage to the PRM
How it was run: (§1)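 Approximately 48 individual clones from selection rounds 4 and 5 were tested by phage ELISA, and those scoring positive were sequenced. They came from five rounds of selecting an M13 phage library of randomized, cysteine-free, glycine-flanked hexadecapeptides on the gene-8 major coat protein against human peptide recognition domains fused to the C-terminus of glutathione S-transferase (GST) in 96-well plates. Each figure in the table is the ELISA signal on the GST-domain fusion relative to the signal on GST alone.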

Row | Binder | phage ELISA signal ratio
1 | TMHHDDQLLDLYSVRK | 18.5
2 | VNNQWDNDVPMLSMFA | 16.4
3 | HDFYIPYMYQDVTMIM | 6.03
4 | DEILLHLPWAAMHWEG | 22.3
5 | WDIDMWDLQEWMMIQS | 13.9
6 | PQIQWYMDDILLVPTI | 15.5
7 | WGHYEEDQMFVFMDHE | 19.8

Target: T2, ESR2 263-500 Hormone_recep (domain …
Assay: as above
How it was run: as §1

Row | Binder | phage ELISA signal ratio
8 | GVDVWLWDKQWNMWMP | 25.9

These binders were tested against GGA3 1-153 VHS (domain begin residue: 1, domain end residue: 153) in the same assay as above.
How it was run: as §1

Row | Binder | phage ELISA signal ratio
9 | WHGQEADDVQMLWHWS | 5.39
10 | MEPFTTWDQLPWWMQE | 12.9
11 | VDEWSVMKYPVEQKWV | 21.6
12 | MDWTILDFPYQNWPRS | 13.9
13 | HLDQPPWWTLQEWASH | 12.2
14 | SDVPPWWYHEPITGPM | 17.8

Target: T3, ESRRG 219-458 Hormone_recep (domain …
Assay: as above
How it was run: as §1

Row | Binder | phage ELISA signal ratio
15 | QYVEEGSWYMLHMYLT | 17.4
16 | TNPPAEHMSRLHWELT | 18.2
17 | SFPFLKMYLDPEPDDV | 11.2

Target: T4, FKBP3 109-224 FKBP_C (domain begin …
Assay: as above
How it was run: as §1

Row | Binder | phage ELISA signal ratio
18 | KGVFLPEIEWKQGYDQ | 11.9

Target: T5, ENAH 9-116 WH1 (domain begin residue: …
Assay: as above
How it was run: as §1

Row | Binder | phage ELISA signal ratio
19 | WEGNQWEWPPAYMELM | 7.2
20 | VTDNAWPYPPVAVSQH | 7.69

Target: T6, FRS3 12-117 IRS (domain begin residue: …
Assay: as above
How it was run: as §1

Row | Binder | phage ELISA signal ratio
21 | MTWWVAPWNESLDLWE | 10.5
22 | VWQVPEWQTVQLEYMK | 17.9

These binders were tested against PCMT1 1-227 PCMT (domain begin residue: 1, domain end residue: 227), P22061 in the same assay as above.
Chain of PCMT1 1-227 PCMT (domain begin residue: 1, domain end residue: 227), P22061 (P22061 whole entry): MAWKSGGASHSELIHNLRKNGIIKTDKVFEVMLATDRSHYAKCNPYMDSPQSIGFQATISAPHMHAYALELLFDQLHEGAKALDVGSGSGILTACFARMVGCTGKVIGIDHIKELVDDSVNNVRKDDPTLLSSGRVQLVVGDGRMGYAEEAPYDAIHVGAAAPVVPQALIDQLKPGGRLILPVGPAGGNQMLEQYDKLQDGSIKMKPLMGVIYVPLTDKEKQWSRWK
How it was run: as §1

Row | Binder | phage ELISA signal ratio
23 | TNPPAEHMSRLHWELT | 18.2
24 | SFPFLKMYLDPEPDDV | 11.2

These binders were tested against EIF2S1 9-93 S1 (domain begin residue: 9, domain end residue: 93), P05198 in the same assay as above.
Chain of EIF2S1 9-93 S1 (domain begin residue: 9, domain end residue: 93), P05198 (P05198 whole entry): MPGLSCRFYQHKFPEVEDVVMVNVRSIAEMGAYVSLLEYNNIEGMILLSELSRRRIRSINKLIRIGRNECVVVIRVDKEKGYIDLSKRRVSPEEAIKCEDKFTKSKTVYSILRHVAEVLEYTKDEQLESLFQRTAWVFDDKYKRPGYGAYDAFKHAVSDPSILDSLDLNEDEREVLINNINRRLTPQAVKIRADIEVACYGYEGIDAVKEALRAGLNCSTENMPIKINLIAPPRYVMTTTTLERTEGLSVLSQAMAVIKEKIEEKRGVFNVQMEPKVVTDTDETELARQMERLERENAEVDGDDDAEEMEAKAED
How it was run: as §1

Row | Binder | phage ELISA signal ratio
25 | WTWDSEMGIWTLANDI | 20.4
26 | VWVAWSWMHSVQMEAD | 12.3

The binders below were run against PABPC1 96-174 RRM_1 (domain begin residue: 96, domain end residue: 174) in the same assay as above.
How it was run: as §1

Row | Binder | phage ELISA signal ratio
27 | WTWDSEMGIWTLANDI | 20.4
28 | VWVAWSWMHSVQMEAD | 12.3

Target: T7, ESRRA 179-423 Hormone_recep (domain …
Assay: as above
How it was run: as §1

Row | Binder | phage ELISA signal ratio
29 | VQWQDQYPTFYAEMSK | 8.22
30 | EFNQWFADHWQQWHYE | 3.76

What follows are binders tested against EIF4E 2-217 IF4E (domain begin residue: 2, domain end residue: 217), P06730 in the same assay as above.
Chain of EIF4E 2-217 IF4E (domain begin residue: 2, domain end residue: 217), P06730 (P06730 whole entry): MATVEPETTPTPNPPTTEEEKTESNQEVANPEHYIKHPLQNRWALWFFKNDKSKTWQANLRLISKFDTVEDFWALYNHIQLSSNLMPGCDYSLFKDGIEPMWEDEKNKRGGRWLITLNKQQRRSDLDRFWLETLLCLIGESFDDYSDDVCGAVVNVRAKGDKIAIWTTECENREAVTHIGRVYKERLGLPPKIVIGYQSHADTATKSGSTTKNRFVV
How it was run: as §1

Row | Binder | phage ELISA signal ratio
31 | SVWWFGQTPYVLWEAS | 7.15

Target: T8, SPRED1 13-131 WH1 (domain begin …
Assay: as above
How it was run: as §1

Row | Binder | phage ELISA signal ratio
32 | EFNQWFADHWQQWHYE | 5.28
